Here are results for eight compounds from PubChem BioAssay (NCI).

Compounds without any hit were thinned out: in the full panel of roughly 83,000, 20% have a hit.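 Percent growth is the endpoint: 0 to 100 indicates growth inhibition (40 means 60% inhibition), 0 means no net growth, and negative values indicate cell death.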 Values without a mark were called inactive. Activity calls are given as the source filed them. How the source made its calls: active means growth percent below 10; inactive means the rest.

Common to all, as to assay: NCI-60 one-dose screen, 48 h (100 = growth as untreated, 0 = no growth, -100 = all killed)
Assay [1] deals with HT29 colon. Particulars: 10 µM unless noted.
Assay [2] relates to SNB-75 CNS. Particulars: 10 µM unless noted.
For assay [3], the system named is SNB-19 CNS. Conditions: 10 µM unless noted.
Assay [4] relates to U251 CNS. Conditions: 10 µM unless noted.
Assay [5] relates to PC-3 prostate. Conditions: 10 µM unless noted.
Assay [6] deals with SK-MEL-5 melanoma. Conditions: 10 µM unless noted.
For assay [7], the system named is UACC-62 melanoma. Conditions: 10 µM unless noted.
In assay [8] the test system is LOX IMVI melanoma. Conditions: 10 µM unless noted.
Assay [9] relates to SK-MEL-28 melanoma. Particulars: 10 µM.
Assay [10] has as its system SK-MEL-2 melanoma. Conditions: 10 µM unless noted.
In assay [11] the test system is EKVX NSCLC. Conditions: 10 µM unless noted.
The subject of assay [12] is SN12C renal. Particulars: 10 µM unless noted.
Assay [13] relates to UO-31 renal. Conditions: 10 µM unless noted.
Assay [14] deals with TK-10 renal. Particulars: 10 µM unless noted.
Assay [15] has as its system ACHN renal. Conditions: 10 µM unless noted.
Assay [16] has as its system CAKI-1 renal. Particulars: 10 µM unless noted.
Assay [17] relates to A498 renal. Conditions: 10 µM unless noted.
Assay [18] has as its system CCRF-CEM leukemia. Particulars: 10 µM unless noted.
Assay [19] concerns MOLT-4 leukemia. Particulars: 10 µM unless noted.

As for `O=c1oc2ccc(F)cc2c(=O)n1-c1ccc(I)cc1F`, the growth in assay [1] was 46.2%; in [2], -15.3% (active); in assay [3], 15.6%; in assay [4], 0.481% (active); in [5], -2.68% (active); in [6] it was -84.1% (active). For the same compound, the growth in assay [7] is -16.4% (active); in [8] it was 10.7%; in assay [9], 12.3%; in assay [10], -19.7% (active); in assay [11], 9.58% (active); in assay [12], -3.72% (active). The growth is 2.62% (active) in assay [13]; 0.748% (active) in assay [14]; 1.58% (active) in assay [15]; -19.2% (active) in [16]; -61.4% (active) in [17]; 12% in assay [18]. The growth in [19] is -0.279% (active).

For `O=C(Nc1ccc(N2CCNCC2)cn1)c1[nH]ncc1Nc1ncnc2sccc12`, the growth in assay [1] was 2.95% (active); in assay [2], 59.5%; in assay [3] it was 48.7%; in assay [4], -51.1% (active); in assay [5], 23.7%; in assay [6], 58.2%. Also, the growth is 74.7% in assay [7]; -75.1% (active) in [8]; -81.4% (active) in assay [9]; 85.7% in [10]; 65.8% in assay [11]; 66.9% in assay [12]. The growth in [13] was 76.1%; in assay [14], 87.1%; in assay [15], 60.2%; in assay [16], 54.1%; in [17] it was 80.7%; in assay [18] it was 5.54% (active). Besides, the growth in assay [19] is 2.22% (active).

As for `O=C(/C=C/c1ccc(Cl)cc1)c1ccc(Nc2nc(NCCO)nc(N3CCOCC3)n2)cc1`, the growth in assay [1] is 42.2%; in assay [2], 64.6%; in assay [3] it was 91.9%; in assay [4] it was 46.1%; in [5], 77.1%; in assay [6], 79.4%. Besides, the growth is 69% in assay [7]; 68% in assay [8]; 94.7% in assay [9]; 109% in assay [10]; 94% in assay [11]; 88.4% in assay [12]. Also, the growth was 56% in [13]; 111% in assay [14]; 82.5% in assay [15]; 77.6% in assay [16]; 92.6% in assay [17]; 82.8% in assay [18]. For the same compound, in [19], the growth is 71.3%.

As to `CN1CCN(Cc2ccc(C(=O)Nc3cncc(C#Cc4cnc5cccnn45)c3)cc2C(F)(F)F)CC1`, the growth in [1] was 23%; in assay [2], 96.9%; in assay [3], 95%; in assay [4], 65.2%; in assay [5], 60.4%; in assay [6], 74.3%. For the same compound, the growth was 74.2% in assay [7]; 56% in assay [8]; 67% in assay [9]; 31.8% in [10]; 75% in assay [11]; 48.1% in [12]. In addition, the growth in [13] is 21.5%; in [14], 82.8%; in assay [15] it was 25.6%; in assay [16], 13.9%; in [17] it was 11.3%; in [18] it was 32.6%. Besides, the growth in assay [19] is 13.6%.

For `C#CCn1cc(C=C2C(=O)NC(=O)NC2=O)c2cc(Cl)ccc21`, the growth was 116% in assay [1]; 92.9% in assay [2]; 78.8% in assay [3]; 82.1% in assay [4]; 92% in assay [5]; 81.9% in [6]. For the same compound, the growth was 65.3% in [7]; 73.2% in assay [8]; 106% in [9]; 98.1% in assay [10]; 90.9% in assay [11]; 81.3% in assay [12]. Further, the growth in assay [13] is 67.5%; in assay [14] it was 118%; in assay [15] it was 97.4%; in [16] it was 72%; in assay [17] it was -53.3% (active); in assay [18], 82.2%. Moreover, the growth in assay [19] was 77.9%.

In the case of `COc1ccc(C2Nc3nc(OC)n(C)c(=O)c3N=C3c4ccccc4C(=O)C32)cc1` (configuration not stated), the growth in assay [1] is 113%; in assay [2], 77.4%; in [3] it was 91.8%; in assay [4], 90.8%; in [5], 87.8%; in assay [6], 95%. The growth in assay [7] is 93.1%; in assay [8] it was 87.7%; in assay [9], 106%; in [10] it was 89.7%; in [11], 81.9%; in [12], 86.6%. The growth in assay [13] was 94.2%; in [14], 124%; in assay [15], 85.3%; in assay [16] it was 54.4%; in assay [17] it was 105%; in assay [18], 87.9%. In [19], the growth is 77.3%.

Consider `O=C(c1ccccc1)N(C(=S)NCCc1ccc(Cl)cc1)c1ccccc1`, for which the growth was 101% in [1]; 118% in assay [2]; 104% in assay [3]; 87.6% in assay [4]; 83.3% in [5]; 98.3% in [6]. The growth in [7] is 96.9%; in [8], 68.2%; in assay [9], 113%; in assay [10], 99.9%; in assay [11], 96.3%; in [12], 110%. In addition, the growth in [13] was 80%; in assay [14], 82.5%; in [15] it was 108%; in [16] it was 93.2%; in assay [17], 95.3%; in assay [18], 61.3%. Besides, in assay [19], the growth was 47.6%.

On to `O=C1c2cc(Br)ccc2Oc2cc([N+](=O)[O-])ccc2N1c1ccc(I)cc1F`, for which the growth was 99.6% in assay [1]; 89.5% in [2]; 94% in [3]; 94.4% in [4]; 103% in assay [5]; 99.2% in [6]. Further, the growth in [7] is 87.2%; in [8] it was 93.5%; in assay [9], 113%; in [10], 101%; in assay [11], 91.9%; in [12] it was 94.2%. For the same compound, the growth in [13] is 73%; in assay [14], 112%; in assay [15] it was 99.7%; in assay [16] it was 84.9%; in [17], 98.9%; in [18], 96.8%. Also, in [19], the growth is 85%.
